This passage reports growth inhibition results from PubChem BioAssay (NCI).

About 79,000 compounds went through this panel and 15% of them were active in at least one assay; those are over-represented in the sample as a whole. Unmarked numbers belong to inactive results. Active and inactive are the calls of the source. Rule as the data show it: active = growth inhibition above about 70%; inactive = the rest.

The nature of the first test: NCI Yeast Anticancer Drug Screen. Data for the rad50 strain (AID 155).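 Also: 0% = growth of vehicle-only cultures of the same strain.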 To be noted: S. cerevisiae rad50 strain growth inhibition; at 50.0 µM; active compounds read high. In a few lines: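 Growth of the mutant yeast was measured after compound exposure and referenced to vehicle-treated cultures.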
On to `Nc1ncc2[nH]c(I)nc2n1`, for which the growth inhibition is 16.9%.
Same read-out and setting: the value for `CCC1(c2ccccc2)CCCC/C1=N/NC(N)=O` (stereo not given) was 2.55%; that for `CC(=N/NC(=S)NCCN1CCCC1)/C(C)=N\NC(=S)NCCN1CCCC1` was 50.6%; that for `O=C(NN1C(=O)c2cccc3cccc(c23)C1=O)NN1C(=O)c2cccc3cccc(c23)C1=O` was 98.2% (active).
Regarding `Cc1c(COC(=O)NC(C)C)c(COC(=O)NC(C)C)c2n1CS(=O)(=O)C2`, the growth inhibition was -16.2%.
On the same count and under the same terms, the result for `CC1(C(=O)O)CCCC2(C)c3ccc(O)cc3CCC12` (stereo not given) reads 37%; that for `C1CCc2[nH]nc(-c3n[nH]c4c3CCCCC4)c2CC1`, 9.25%.
As to `CN(C)CCN1C(=O)c2c(c3cccn3c3c2cnn3-c2ccccc2)C1=O`, the growth inhibition was 36.8%.
On the same count and under the same terms, the value for `O=[N+]([O-])c1ccc(S(=O)(=O)Nc2ccccc2-c2ccccc2)cc1` was 99% (active); that for `N#CC1=CCc2ccccc2N1C(=O)Oc1ccccc1` was 58.5%; that for `O=C(NNc1nc(N2CCOCC2)nc(N2CCOCC2)n1)c1ccccc1` was 16.6%.
As to `CC(=O)OCc1ccc(C)cc1`, the growth inhibition was -9.05%.
For the compound `Cn1cnc([N+](=O)[O-])c1Sc1ccncc1S(N)(=O)=O`, the growth inhibition is -5.65%.
With `CCN(CC)CCCNC(Cc1ccccc1)c1ccc(OC)cc1` (stereo not given), the growth inhibition is -1.85%.
Regarding `C=C1CCc2ccccc2C1=O`, the growth inhibition was 23.4%.
With `O=S(Nc1ccc(Cl)cc1)c1ccccc1` (stereo not given), the growth inhibition is 10%.
As to `O=C1C(O)=C(Cl)C(=O)C(OC2=C(Cl)C(=O)C(OC3=C(Cl)C(=O)C(OC4=C(Cl)C(=O)C(Cl)=C(Cl)C4=O)=C(Cl)C3=O)=C(Cl)C2=O)=C1Cl`, the growth inhibition is 9.55%.
On to `CCCCCCCCCCCc1cc(=O)c2c(O)cccc2o1`, for which the growth inhibition was -5%.
On the same count and under the same terms, the value for `CCCCNS(=O)(=O)c1cc(C(=O)O)cc(C(=O)O)c1` was 2.55%; that for `C=C1CC2(CCC3C4CC=C5CC(O)CCC5(C)C4CCC32C)OC1=O` (stereo not given) was 2.9%; that for `CCC(c1ccccc1)c1cc(C(C)(C)C)cc(C(C)(C)C)c1O` (stereo not given) was 31.9%.
Still for that read-out and setting: the result for `O=C1CCC2(O1)c1ccc(O)cc1Oc1cc(O)ccc12` reads 1.05%; that for `C=Nc1ccc(C)cc1`, 6.7%.
Same read-out and setting: the value for `O=[N+]([O-])c1cc(Br)ccc1N1CCCC1` was -8.7%.
For the compound `ClNc1nc(NCl)nc(NCl)n1`, the growth inhibition was -17.7%.
Turning to `CCCCCCCCCCCCCCCCc1c(C)nc(N(C)C)oc1=O`, the growth inhibition was 18.8%.
The same measure, in the same setting: the result for `CN(C)CCNc1cccc2oc3ccc(O)cc3c(=O)c12` reads 8.2%.
On to `CCOC(=O)c1c[nH]c2ccc3c(nc(C)n3C)c2c1=O`, for which the growth inhibition is -7.95%.
Regarding `O=S(=O)(O)SCC1=NCCN1`, the growth inhibition is 17.9%.
The same measure, in the same setting: the value for `NC(=O)C1CCCN(C2OC(COP(=O)(O)OP(=O)(O)OCC3OC(n4cnc5c(N)ncnc54)C(OP(=O)(O)O)C3O)C(O)C2O)C1` (stereo not given) was 5.85%.
The same measure, in the same setting: the result for `COC(=O)c1cccn1C(=O)c1ccc(C)c(OCc2ccccc2)c1[N+](=O)[O-]` reads 1.6%.
Regarding `CCCCSC(CC(O)C(O)COC(=O)c1ccc([N+](=O)[O-])cc1)SCCCC` (stereo not given), the growth inhibition was -12.1%.
In the case of `CCOC(=O)N1CN(C(=O)OCC)CN(C(=O)OCC)C1`, the growth inhibition was 15.7%.
`CC(=O)OCC(OC(C)=O)C(OC(C)=O)C(OC(C)=O)C(O)CO` (stereo not given): the growth inhibition is -0.55%.
Take `COc1cc([C@@H]2c3cc4c(cc3[C@H](OC(=O)CCCC(=O)O)[C@H]3COC(=O)[C@H]23)OCO4)cc(OC)c1OC`: the growth inhibition is 26.2%.
As for `O=C1c2ccccc2-c2ccc(-c3ccc4c5c(cccc35)C(=O)c3ccccc3-4)c3cccc1c23`, the growth inhibition was -21.9%.
The same measure, in the same setting: the result for `OCCn1nnc2ccccc21` reads -0.55%.
For `O=C(O)c1cc(=O)[nH]c2ccccc12`, the growth inhibition is -10.1%.
For `CCN(CC)CCOCC(=O)Nc1ccccc1C`, the growth inhibition was -17.3%.
Turning to `O=C(O)Cc1ccccc1C(=O)O`, the growth inhibition is 12.9%.

A short description of a further test: NCI Yeast Anticancer Drug Screen. Data for the mec2-1 strain (AID 157). Particulars: S. cerevisiae mec2-1 strain, at 50.0 µM, active compounds read high. In a few lines:
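Test agents were screened against the mec2-1 yeast strain, with defined DNA repair or cell cycle alteration. Growth was scored as inhibition against vehicle-only controls.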
As for `Nc1ncc2[nH]c(I)nc2n1`, the growth inhibition is 19.9%.
As to `CCC1(c2ccccc2)CCCC/C1=N/NC(N)=O` (stereo not given), the growth inhibition is -16.6%.
As to `CC(=N/NC(=S)NCCN1CCCC1)/C(C)=N\NC(=S)NCCN1CCCC1`, the growth inhibition was 4.95%.
Regarding `O=C(NN1C(=O)c2cccc3cccc(c23)C1=O)NN1C(=O)c2cccc3cccc(c23)C1=O`, the growth inhibition is 99.4% (active).
Turning to `Cc1c(COC(=O)NC(C)C)c(COC(=O)NC(C)C)c2n1CS(=O)(=O)C2`, the growth inhibition was 6.55%.
For the compound `CC1(C(=O)O)CCCC2(C)c3ccc(O)cc3CCC12` (stereo not given), the growth inhibition was 29.9%.
Regarding `C1CCc2[nH]nc(-c3n[nH]c4c3CCCCC4)c2CC1`, the growth inhibition was 3.35%.
Take `CN(C)CCN1C(=O)c2c(c3cccn3c3c2cnn3-c2ccccc2)C1=O`: the growth inhibition was 12.1%.
For `O=[N+]([O-])c1ccc(S(=O)(=O)Nc2ccccc2-c2ccccc2)cc1`, the growth inhibition was 99% (active).
As to `N#CC1=CCc2ccccc2N1C(=O)Oc1ccccc1`, the growth inhibition is 12.7%.
Take `O=C(NNc1nc(N2CCOCC2)nc(N2CCOCC2)n1)c1ccccc1`: the growth inhibition was 5.15%.
`CC(=O)OCc1ccc(C)cc1`: the growth inhibition was 6.6%.
Consider `Cn1cnc([N+](=O)[O-])c1Sc1ccncc1S(N)(=O)=O`, for which the growth inhibition was -14.4%.
With `CCN(CC)CCCNC(Cc1ccccc1)c1ccc(OC)cc1` (stereo not given), the growth inhibition was -7.45%.
As to `C=C1CCc2ccccc2C1=O`, the growth inhibition was -4%.
As for `O=S(Nc1ccc(Cl)cc1)c1ccccc1` (stereo not given), the growth inhibition is 10.9%.
Take `O=C1C(O)=C(Cl)C(=O)C(OC2=C(Cl)C(=O)C(OC3=C(Cl)C(=O)C(OC4=C(Cl)C(=O)C(Cl)=C(Cl)C4=O)=C(Cl)C3=O)=C(Cl)C2=O)=C1Cl`: the growth inhibition is 3.5%.
As for `CCCCCCCCCCCc1cc(=O)c2c(O)cccc2o1`, the growth inhibition is -28.6%.
As to `CCCCNS(=O)(=O)c1cc(C(=O)O)cc(C(=O)O)c1`, the growth inhibition is -7%.
Turning to `C=C1CC2(CCC3C4CC=C5CC(O)CCC5(C)C4CCC32C)OC1=O` (stereo not given), the growth inhibition was 11.7%.
With `CCC(c1ccccc1)c1cc(C(C)(C)C)cc(C(C)(C)C)c1O` (stereo not given), the growth inhibition was -36%.
With `O=C1CCC2(O1)c1ccc(O)cc1Oc1cc(O)ccc12`, the growth inhibition was -24.1%.
Still for that read-out and setting: the value for `C=Nc1ccc(C)cc1` was -14.8%; that for `O=[N+]([O-])c1cc(Br)ccc1N1CCCC1` was 4.2%; that for `ClNc1nc(NCl)nc(NCl)n1` was -25.8%.
Turning to `CCCCCCCCCCCCCCCCc1c(C)nc(N(C)C)oc1=O`, the growth inhibition was 23%.
`CN(C)CCNc1cccc2oc3ccc(O)cc3c(=O)c12`: the growth inhibition is -4.95%.
With `CCOC(=O)c1c[nH]c2ccc3c(nc(C)n3C)c2c1=O`, the growth inhibition was -1.05%.
Take `O=S(=O)(O)SCC1=NCCN1`: the growth inhibition is -5.1%.
As for `NC(=O)C1CCCN(C2OC(COP(=O)(O)OP(=O)(O)OCC3OC(n4cnc5c(N)ncnc54)C(OP(=O)(O)O)C3O)C(O)C2O)C1` (stereo not given), the growth inhibition is -15.1%.
`COC(=O)c1cccn1C(=O)c1ccc(C)c(OCc2ccccc2)c1[N+](=O)[O-]`: the growth inhibition was -15.8%.
With `CCCCSC(CC(O)C(O)COC(=O)c1ccc([N+](=O)[O-])cc1)SCCCC` (stereo not given), the growth inhibition is 1.95%.
For `CCOC(=O)N1CN(C(=O)OCC)CN(C(=O)OCC)C1`, the growth inhibition was 19.5%.
Consider `CC(=O)OCC(OC(C)=O)C(OC(C)=O)C(OC(C)=O)C(O)CO` (stereo not given), for which the growth inhibition was 18.8%.
As to `COc1cc([C@@H]2c3cc4c(cc3[C@H](OC(=O)CCCC(=O)O)[C@H]3COC(=O)[C@H]23)OCO4)cc(OC)c1OC`, the growth inhibition was 23.2%.
For `O=C1c2ccccc2-c2ccc(-c3ccc4c5c(cccc35)C(=O)c3ccccc3-4)c3cccc1c23`, the growth inhibition is -27.6%.
For `OCCn1nnc2ccccc21`, the growth inhibition is -2%.
Same read-out and setting: the result for `O=C(O)c1cc(=O)[nH]c2ccccc12` reads -5.7%; that for `CCN(CC)CCOCC(=O)Nc1ccccc1C`, 4.8%.
On the same count and under the same terms, the value for `O=C(O)Cc1ccccc1C(=O)O` was 2.3%.
